SMILES strings stand for the structures. The whole screen tested about 370,000 compounds, of which about 150 (0.041%) were called active. Not shown: some 14% with an inconclusive outcome. Calls come from the whole dose curve; as a rule, active = well fitted inhibition curve with a large enough effect; inconclusive = small, poorly fitted or top-dose-only effect; inactive = flat fitted curve, though single readings scatter. For the sample, actives were picked, then their nearest neighbours and some compounds at random.
Potency is the fitted concentration of half-maximal effect.

Chain of Beta-lactamase (Escherichia coli (strain K12)) (P00811 whole entry, looked up): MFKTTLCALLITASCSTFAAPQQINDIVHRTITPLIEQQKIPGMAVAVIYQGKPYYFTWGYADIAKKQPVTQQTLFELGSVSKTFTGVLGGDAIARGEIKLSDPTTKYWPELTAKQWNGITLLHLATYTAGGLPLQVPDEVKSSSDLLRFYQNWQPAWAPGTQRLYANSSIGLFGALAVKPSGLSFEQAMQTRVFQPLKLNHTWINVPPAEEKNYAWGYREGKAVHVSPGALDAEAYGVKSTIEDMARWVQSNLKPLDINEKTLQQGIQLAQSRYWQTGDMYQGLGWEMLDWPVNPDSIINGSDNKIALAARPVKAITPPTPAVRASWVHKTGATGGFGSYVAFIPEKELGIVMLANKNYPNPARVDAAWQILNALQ

This assay deals with Beta-lactamase (Escherichia coli (strain K12)) (UniProt P00811). As to the kind of experiment: qHTS Inhibitors of AmpC Beta-Lactamase (assay with detergent).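 For activity change, negative = inhibition: 0% = no-compound wells and -100% = no-enzyme wells.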 Note: nearly all actives have a fitted effect of over 25% in size. As to conditions: AmpC hydrolysis of nitrocefin, absorbance 480 nm, 0.01% Triton; series mostly up to 114 µM; activity change, negative = inhibition: at the top concentration. On the procedure:
NIH Molecular Libraries Probe Production Network [MLPCN] NIH Chemical Genomics Center [NCGC] Assay Provider: Professor Brian Shoichet, UCSF Assay Overview: This aggregation profiling approach exploits the sensitivity of aggregate formation to detergent. Inhibition of b-lactamase is measured in the presence and absence of 0.01% Triton X-100. This particular assay had the prescence of 0.01% Triton X-100. See Pubchem assay "Promiscuous and Specific Inhibitors of AmpC Beta-Lactamase (assay without detergent)" for related screen. Compounds that inhibit only in the absence of detergent are considered likely promiscuous aggregators. A screen of 1,030 compounds was performed in Brian Shoichet's lab in 96-well format. AmpC activity was measured by following the absorbance at 480 nm. Nitrocefin is a chromogenic substrate: while nitrocefin is yellow (lmax 390 nm), the product of its hydrolysis is red (lmax 486 nm, 17,000 M-1). AmpC beta lactamase was provided by Shoichet Lab, UCSF.
Buffer: 20 mM phosphate buffer, pH 7.0 Triton X-100: No Detergent screen: 0.0001%, Detergent screen: 0.01%. Reagents/Controls: Buffer in columns 3 and 4 as negative control (no enzyme). 5.3 nM AmpC in columns 1, 2, 5-48. Titration of UCSF compound 9 control (from 10 mM, then 1:2) pin-transferred to column 2. Column 1 is neutral (100% activity). Assay Steps: Six uL of reagents were dispensed to 1536-well Greiner black clear bottom plates. Compounds and controls (23 nL) were transferred via Kalypsys PinTool. The plates were incubated for 15 min at room temperature, and then 2 uL of 800 uM solution of nitrocefin was added to start the reaction. The plates were immediately transferred to and read every 20 seconds for 4 min on ViewLux (Perkin-Elmer) High-throughput CCD imager using 480 nm absorbance protocol. During dispense, reagent bottles were kept submerged into 4 deg C water bath. Keywords: NIH Roadmap, MLSCN, MLI, MLSMR, qHTS, NCGC, AmpC Beta-Lactamase, Aggregation
On the technique in general: qHTS replaces the single test concentration by a dilution series.
Regarding `Clc1ccc(CSc2nncn3c2cc2occc23)cc1`, the “activity change, negative = inhibition” value was -10.9% (inactive).

On to `CCOC(=O)c1nnn(CC(=O)NC(=O)Nc2ccccc2F)c1C(=O)OCC`, for which the “activity change, negative = inhibition” value is 3.71% (inactive).

Regarding `O=C(Cn1c(-c2cccs2)cc2ccccc21)NCCc1ccc(Cl)cc1`, the “activity change, negative = inhibition” value was 0.161% (inactive).

In the case of `Cc1ccc2nc(-c3ccc(C)c(NC(=O)Cc4ccccc4)c3)oc2c1`, the “activity change, negative = inhibition” value was 10.6% (inactive).

With `Cc1ccc(CNC(=O)CCc2c(C)nn(-c3ccc(N4CCCC4)nn3)c2C)cc1`, the “activity change, negative = inhibition” value was 9.01% (inactive).

With `COc1ccc(-c2cccc(NS(=O)(=O)c3cc(C)c(OC)c(C)c3C)c2)nn1`, the “activity change, negative = inhibition” value is 11.2% (inactive).

Take `Cn1c(=O)nc2n(-c3ccc(Br)cc3)c3cccc(Cl)c3cc-2c1=O`: the “activity change, negative = inhibition” value was 3.23% (inactive).

For the compound `COc1ccc(C2CC(=O)N(Cc3ccccc3C)c3c2c(C)nn3-c2nc(C)cc(C)n2)c(OC)c1` (configuration not stated), the “activity change, negative = inhibition” value was 14.8% (inactive).

For the compound `Cc1ccc(-c2cnc(NCc3ccc(C(C)C)cc3)n2C)cc1`, the “activity change, negative = inhibition” value is 1.02% (inactive).

As to `Cc1ccc(NC(=O)c2cc(S(=O)(=O)NCCC3=CCCCC3)ccc2F)cc1C`, the “activity change, negative = inhibition” value was -2.66% (inactive).

Turning to `CCN(CCCNC(=O)c1ccc(Sc2ccc(C)cc2)c(NC(C)=O)c1)c1cccc(C)c1`, the “activity change, negative = inhibition” value is 11% (inactive).

`Cc1ccc(N(C(=O)CNC(=O)c2ccco2)C(C(=O)NC2CCCC2)c2ccncc2)cc1` (configuration not stated): the Potency is 14.1 µM (active).

Regarding `N#Cc1cccc(CN2CCC(=O)N(CCO)CC2)c1`, the “activity change, negative = inhibition” value was -1.68% (inactive).

Take `COc1ccc(-c2nc(C)c(CCNC(=O)c3ccc(C(F)(F)F)cc3)s2)cc1OC`: the “activity change, negative = inhibition” value is 5.88% (inactive).

Take `O=S(=O)(NCC(c1ccccc1)N1CCc2ccccc21)c1ccccc1` (configuration not stated): the “activity change, negative = inhibition” value was -1.77% (inactive).

As for `COC(=O)CN1C(=O)CSc2ccc(S(=O)(=O)Nc3cc(C)ccc3C)cc21`, the “activity change, negative = inhibition” value was -2.29% (inactive).

Consider `CCOC(=O)c1ccc(NC(=O)CCS(=O)(=O)c2ccc(C)cc2)cc1`, for which the “activity change, negative = inhibition” value is -5.95% (inactive).

With `CCOC(=O)c1c(C)[nH]c(CCC(=O)NCCCN2CCN(c3cc(C)ccc3C)CC2)c1C`, the “activity change, negative = inhibition” value was -1.88% (inactive).

Take `O=P(O)(CN1CCCCCC1)C1Cc2ccccc2C1`: the Potency is 50.1 µM (active).

In the case of `COCCCNC(=O)c1c(NC(=O)c2cc(=O)c3cc(C)c(C)cc3o2)sc2c1CCCC2`, the “activity change, negative = inhibition” value is 3.2% (inactive).

As for `CC(C)c1cc(CN2CCOCC2)cc(C(C)C)c1O`, the “activity change, negative = inhibition” value is 1.24% (inactive).

As for `CC(C)(C)NC(=O)C(c1ccncc1)N(C(=O)CNC(=O)c1ccco1)c1ccc2c(c1)OCO2` (configuration not stated), the “activity change, negative = inhibition” value was -14.3% (inactive).

Regarding `CN1C(=O)/C(=C\c2cc(Br)cs2)c2ccccc21`, the “activity change, negative = inhibition” value is -18.1% (inactive).

Take `COc1ccccc1CNC(=O)CCn1c(=O)c2ccccc2n(CC(=O)Nc2cccc(Cl)c2)c1=O`: the “activity change, negative = inhibition” value was 21.1% (inactive).

As to `Nc1ccc2nc3c(=O)[nH]c(=S)[nH]c3nc2c1`, the Potency is 50.1 µM (active).

For `Cc1ccc(-c2cn3c(n2)sc2cc(C(=O)NCc4cccs4)ccc23)c(C)c1`, the “activity change, negative = inhibition” value is 13.4% (inactive).

For the compound `CC1CCN(S(=O)(=O)c2ccc3c(c2)N(CC(=O)NCCc2ccccc2)C(=O)CO3)CC1`, the “activity change, negative = inhibition” value was 15.2% (inactive).

For the compound `CCCN(C(=O)Cn1cc(S(=O)(=O)N2CCN(c3ccccc3F)CC2)c2ccccc2c1=O)c1cccc(C)c1`, the “activity change, negative = inhibition” value was 15.1% (inactive).

With `O=C(Nc1c(C(=O)N2CCN(c3ccc(F)cc3)CC2)oc2ccccc12)c1ccco1`, the “activity change, negative = inhibition” value was 6.2% (inactive).

On to `COc1ccc(CCC(=O)NCCc2csc(-c3ccc(Cl)cc3)n2)cc1`, for which the “activity change, negative = inhibition” value was 2.64% (inactive).

In the case of `O=C(O)c1ccc(CSc2nc3cccnc3n2Cc2cccc(F)c2)cc1`, the “activity change, negative = inhibition” value is 0.0903% (inactive).

For the compound `CCC(=O)N1CCc2cc(Br)cc(S(=O)(=O)Nc3ccc(C)cc3C)c21`, the “activity change, negative = inhibition” value is 4.3% (inactive).

Regarding `COc1cc(NC(=O)c2noc3c2CSc2ccccc2-3)cc(OC)c1OC`, the “activity change, negative = inhibition” value was 22.2% (inactive).

As to `CC1=C(c2ccc(C)cc2)S(=O)(=O)NC1=NCCCN1CCN(c2cc(C)ccc2C)CC1`, the “activity change, negative = inhibition” value was 19.9% (inactive).

For `CCC(CC)c1nn2cc(-c3ccccc3)nc2s1`, the “activity change, negative = inhibition” value was 6.01% (inactive).

For the compound `Cc1ccc(C)c(N2CCN(CCCNC(=O)Nc3ccc(Cl)cc3)CC2)c1`, the “activity change, negative = inhibition” value is 16.9% (inactive).

In the case of `COc1cc(-c2cc3n(C)c(C)c(CCC(=O)Nc4ccc(F)cc4)c(=O)n3n2)cc(OC)c1OC`, the “activity change, negative = inhibition” value is -3.72% (inactive).

Regarding `COCCCNC(=O)c1ccc(NC(=O)c2nsc3ccccc23)cc1`, the “activity change, negative = inhibition” value was 1.67% (inactive).

For the compound `CCCCN1CC(c2nc3ccccc3n2CCCCOc2ccc(C)cc2C)CC1=O` (configuration not stated), the “activity change, negative = inhibition” value was 20.3% (inactive).

`Cc1ccc(-n2c3nc(=O)[nH]c(=O)c-3cc3c(Cl)cccc32)cc1`: the “activity change, negative = inhibition” value is 17.3% (inactive).

Take `CCOC(=O)c1sc(NC(=O)/C=C/c2ccc(C(C)C)cc2)c(C(=O)OCC)c1C`: the “activity change, negative = inhibition” value is -0.936% (inactive).

On to `CCCNc1ncnc2c1c(-c1ccccc1)cn2-c1ccc(OCC)cc1`, for which the “activity change, negative = inhibition” value was 7.73% (inactive).

Consider `O=C(c1cccs1)c1cn(CCOc2ccc(Cl)cc2)c2ccccc12`, for which the “activity change, negative = inhibition” value is -3.12% (inactive).

For the compound `CCn1c2ccccc2c2nnc(N3CCN(c4cc(C)ccc4C)CC3)nc21`, the “activity change, negative = inhibition” value was 21% (inactive).

For `CSc1nc(=O)c2c(n1C)NC(=O)CC2c1ccccc1OC(C)C` (configuration not stated), the “activity change, negative = inhibition” value was 5.75% (inactive).

`COc1ccc(N2C(=O)CSC23C(=O)N(Cc2cccc(F)c2)c2ccccc23)cc1Cl` (configuration not stated): the “activity change, negative = inhibition” value is 20.8% (inactive).

In the case of `Cc1nn(Cc2ccc(F)cc2)c(C)c1NC(=O)c1cc(CC(C)C)on1`, the “activity change, negative = inhibition” value was -7.87% (inactive).

Values taken from PubChem BioAssay AID485294 (National Center for Advancing Translational Sciences (NCATS), 2010).
